Assay [1] addresses Myc proto-oncogene protein (Homo sapiens) (UniProt P01106). The experiment in a line: ATG_Myc_CIS: Attagene CIS-FACTORIAL HepG2 Assay for human Myelocytomatosis (Myc) Proto-Oncogene Transcription Factor (AID 2282990). The following applies: HepG2, Attagene cis-reporter transcription factor activity; actives raise or lower the signal. The gist of the method: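 DMSO-normalised, bidirectionally fitted reporter mRNA signal. HepG2 cells transfected with cis reporter constructs, treated 24 h; transcripts detected by RT-PCR, 6-FAM primer extension and CE.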

The nature of assay [2]: ATG_NF_kB_CIS: Attagene CIS-FACTORIAL HepG2 Assay for human Nuclear Factor Kappa B (NF-kB) (AID 2282991). The following applies: HepG2 Attagene cis-factorial NF-kB reporter mRNA; actives raise or lower the signal. The gist of the method: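 HepG2 cells transiently transfected with multiplexed cis-element reporter units measuring endogenous transcription factor activity; reporter mRNA read 24 h after dosing by RT-PCR, fluorescent labelling, HpaI digestion and capillary electrophoresis. Bidirectional fit against DMSO baseline.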

Assay [3] can be described thus: ATG_NRF2_ARE_CIS: Attagene CIS-FACTORIAL HepG2 Assay for human Nuclear Factor Erythroid 2 Related Factor 2 (NFR2) response to Antioxidant Response Elements (ARE) (AID 2282992). The following applies: HepG2 Attagene ARE/NRF2 reporter, transcription factor activity; actives raise or lower the signal. Summed up:
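Using transiently transfected HepG2 cells exposed for 24 h, reporter mRNA levels were determined by RT-PCR with fluorescent primer extension and capillary electrophoresis, analysed for gain or loss of signal against DMSO.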

A short description of assay [4]: BSK_3C_TissueFactor: BioMAP Diversity Plus: 3C Assay for Tissue Factor Biomarker Activity (AID 2282997). Particulars: BioMAP 3C HUVEC, tissue factor biomarker readout; actives raise or lower the signal. Summed up:
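Readout: Tissue Factor ELISA. Cells: human primary umbilical vein endothelium. Time: 24 h after dosing. Analysis: bidirectional fit, DMSO baseline.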

Assay [5] is described as follows: BSK_3C_VCAM1: BioMAP Diversity Plus: 3C Assay for Vascular cell adhesion molecule 1 (VCAM1) Biomarker Activity (AID 2282999). Particulars: BioMAP 3C HUVEC, VCAM1 ELISA, cytokine-stimulated; actives raise or lower the signal. The gist of the method:
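Vascular primary endothelium (human umbilical vein) was exposed to chemicals and assayed 24 h later. VCAM-1 levels came from ELISA, with DMSO serving as baseline for bidirectional fitting.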
(An ELISA detects its analyte on a solid surface through an enzyme-linked reagent.)

Assay [6] is described as follows: BSK_4H_Eotaxin3: BioMAP Diversity Plus: 4H Assay for Eotaxin 3 Biomarker Activity (AID 2283000).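 Note: CCL26 protein level quantified by ELISA in parallel with SRB cytotoxicity check.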 Particulars: primary human endothelial cells (HUVEC); actives raise or lower the signal. Summed up: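 HUVEC, 24 h post-dose, ELISA for Eotaxin-3/CCL26. Gain or loss of signal fitted bidirectionally vs DMSO baseline.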
Assay [7] addresses human Peroxisome Proliferator-activated Receptor alpha (PPARa), PPARA (gene 5465) (UniProt Q07869). In words: ATG_PPARa_TRANS: Attagene TRANS-FACTORIAL HepG2 Assay for human Peroxisome Proliferator-activated Receptor alpha (PPARa) (AID 2283001; active = hit-call score of the fitted dose curve at least 0.9, where 1 is the maximum). The gist of the method:
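Cells (HepG2) are transfected with multiple reporter transcription units, exposed to chemical for 24 h, then total RNA is reverse-transcribed and amplified. Labelled products are quantified by capillary electrophoresis; induction is referenced to DMSO.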

Assay [8] has as its target human Peroxisome Proliferator-activated Receptor delta (PPARd), PPARD (gene 5467) (UniProt Q03181). In words: ATG_PPARd_TRANS: Attagene TRANS-FACTORIAL HepG2 Assay for human Peroxisome Proliferator-activated Receptor delta (PPARd) (AID 2283002; active = hit-call score of the fitted dose curve at least 0.9, where 1 is the maximum). Summed up:
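Measured quantity: GAL4-UAS reporter transcript induction in HepG2 after 24 h chemical dosing, with NR-Gal4 chimeras supplied by transient transfection. Detection by RT-PCR and capillary electrophoresis; upward fit against DMSO.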

Read-out in assay [9]: Intercellular Adhesion Molecule 1 (ICAM1), ICAM1 (gene 3383)
In words: BSK_3C_ICAM1: BioMAP Diversity Plus: 3C Assay for Intercellular Adhesion Molecule 1 (ICAM1) Biomarker Activity (AID 2283003). Particulars: primary human endothelial cells (HUVEC); actives raise or lower the signal. The gist of the method:
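ELISA readout of ICAM1 in human umbilical vein endothelial cells in the 3C system, taken 24 h post-dose. Gain or loss of signal versus DMSO was fitted in both directions, with SRB total-protein staining run in parallel.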

In assay [10] the target is Retinoic acid receptor alpha (Homo sapiens) (UniProt P10276). The experiment in a line: ATG_RARa_TRANS: Attagene TRANS-FACTORIAL HepG2 Assay for human Retinoic Acid Receptor alpha (RARa) (AID 2283005; active = hit-call score of the fitted dose curve at least 0.9, where 1 is the maximum). The gist of the method: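 HepG2 cells transiently transfected with multiple reporter units expressing chimeric RARα-GAL4 fusion, with GAL4-UAS-driven reporters. After 24 h compound exposure, reporter mRNA induction quantified by RT-PCR and capillary electrophoresis with fluorescent labeling; gain-of-signal fitted relative to DMSO control.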
Sequence of Retinoic acid receptor alpha (Homo sapiens) (P10276 whole entry, looked up, the tested form may be a part): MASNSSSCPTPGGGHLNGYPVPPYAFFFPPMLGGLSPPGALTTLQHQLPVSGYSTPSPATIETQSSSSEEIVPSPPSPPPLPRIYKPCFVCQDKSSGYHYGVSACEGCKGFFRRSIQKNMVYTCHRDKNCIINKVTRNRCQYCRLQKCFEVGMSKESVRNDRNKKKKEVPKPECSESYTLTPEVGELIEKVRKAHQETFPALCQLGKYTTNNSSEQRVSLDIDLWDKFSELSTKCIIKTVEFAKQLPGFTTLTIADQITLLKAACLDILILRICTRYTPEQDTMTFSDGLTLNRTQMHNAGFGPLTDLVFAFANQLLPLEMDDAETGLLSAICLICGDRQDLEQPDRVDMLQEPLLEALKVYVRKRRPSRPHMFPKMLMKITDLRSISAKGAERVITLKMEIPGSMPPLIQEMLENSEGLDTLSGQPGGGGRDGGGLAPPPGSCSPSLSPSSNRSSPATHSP

A short description of assay [11]: BSK_3C_Proliferation: Cell Proliferation Assessment in the BioMAP Diversity Plus: 3C Assay (AID 2283006).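 For AC50: potency may reflect either rise or fall in cell number versus DMSO.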 The following applies: primary human endothelial cells (HUVEC). Summed up:
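Proliferation as total protein: sulforhodamine B (0.1%) stain of TCA-fixed subconfluent human umbilical vein endothelial cells, absorbance 560 nm, 48 h after dosing. Activity fitted in both directions against DMSO baseline.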

Assay [12] deals with Nuclear receptor subfamily 1 group I member 2 (Homo sapiens) (UniProt O75469). In words: ATG_PXR_TRANS: Attagene TRANS-FACTORIAL HepG2 Assay for human Pregnane X Receptor (PXR) (AID 2283008; active = hit-call score of the fitted dose curve at least 0.9, where 1 is the maximum). Summed up:
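Multiplexed TRANS reporter panel in HepG2; this component tracks PXR-Gal4-driven reporter mRNA after 24 h dosing, measured by RT-PCR with capillary electrophoresis fluorescence, fitted against DMSO.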

For assay [13], the target named is human RAR-related Orphan Receptor beta (RORb), RORB (gene 6096) (UniProt Q92753). In words: ATG_RORb_TRANS: Attagene TRANS-FACTORIAL HepG2 Assay for human RAR-related Orphan Receptor beta (RORb) (AID 2283010; active = hit-call score of the fitted dose curve at least 0.9, where 1 is the maximum). The gist of the method:
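Read-out is reporter mRNA induction, quantified by RT-PCR with fluorescent capillary electrophoresis, 24 h post-dose in transiently transfected HepG2 expressing exogenous NR-Gal4 chimera. Activity fitted upward versus DMSO.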

For assay [14], the target named is Retinoic acid receptor RXR-alpha (Homo sapiens) (UniProt P19793). In words: ATG_RXRa_TRANS: Attagene TRANS-FACTORIAL HepG2 Assay for human Retinoid X Receptor alpha (RXRa) (AID 2283012; active = hit-call score of the fitted dose curve at least 0.9, where 1 is the maximum). Summed up: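 TRANS format reporting activity of exogenous RXRa-Gal4 chimera in transiently transfected HepG2, 24 h exposure. Reporter transcripts quantified by RT-PCR with capillary electrophoresis, with gain of signal scored relative to DMSO.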
Sequence of Retinoic acid receptor RXR-alpha (Homo sapiens) (P19793 whole entry, looked up, the tested form may be a part): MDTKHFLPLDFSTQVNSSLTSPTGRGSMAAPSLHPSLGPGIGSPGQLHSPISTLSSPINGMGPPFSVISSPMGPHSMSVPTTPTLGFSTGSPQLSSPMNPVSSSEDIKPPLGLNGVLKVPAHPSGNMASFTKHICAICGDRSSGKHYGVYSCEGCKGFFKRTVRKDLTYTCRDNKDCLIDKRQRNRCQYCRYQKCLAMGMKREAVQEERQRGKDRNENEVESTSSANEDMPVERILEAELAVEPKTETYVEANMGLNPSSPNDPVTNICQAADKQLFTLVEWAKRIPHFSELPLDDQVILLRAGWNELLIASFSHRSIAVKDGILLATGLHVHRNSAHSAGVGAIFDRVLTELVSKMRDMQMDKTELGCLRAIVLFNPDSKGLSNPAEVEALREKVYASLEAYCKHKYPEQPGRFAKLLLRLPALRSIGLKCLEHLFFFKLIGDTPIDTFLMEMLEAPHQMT

Assay [15] addresses Cellular tumor antigen p53 (Homo sapiens) (UniProt P04637). In words: ATG_p53_CIS: Attagene CIS-FACTORIAL HepG2 Assay for human p53 Transcription Factor (AID 2282994). Particulars: HepG2 p53 cis-element reporter, Attagene mRNA; actives raise or lower the signal. Summed up: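 In HepG2 cells, reporter transcription units under cis-regulatory promoters were transiently introduced. Following 24 h treatment, RNA was processed to labelled, digested cDNA fragments read by capillary electrophoresis; fitting was bidirectional versus DMSO.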

The target of assay [16] is human Retinoic Acid Receptor beta (RARb), RARB (gene 5915) (UniProt P10826). In words: ATG_RARb_TRANS: Attagene TRANS-FACTORIAL HepG2 Assay for human Retinoic Acid Receptor beta (AID 2283004; active = hit-call score of the fitted dose curve at least 0.9, where 1 is the maximum). Summed up:
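HepG2 cells transiently transfected with multiplexed GAL4-UAS reporter units expressing chimeric NR–Gal4 fusions; 24 h compound exposure. Reporter mRNA quantified by RT-PCR, 6-FAM labelling, HpaI digestion and capillary electrophoresis; gain-of-signal fitted against DMSO baseline.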

Assay [17] has as its target Peroxisome proliferator-activated receptor gamma (Homo sapiens) (UniProt P37231). In words: ATG_PPARg_TRANS: Attagene TRANS-FACTORIAL HepG2 Assay for human Peroxisome Proliferator-activated Receptor-gamma (PPARg) (AID 2283007; active = hit-call score of the fitted dose curve at least 0.9, where 1 is the maximum). Summed up: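 HepG2 cells transiently transfected with multiplexed GAL4-UAS reporter units and exogenous chimeric NR-Gal4 proteins; reporter mRNA quantified after 24 h compound exposure by RT-PCR, fluorescent labelling, HpaI digestion and capillary electrophoresis; gain-of-signal fitted versus DMSO baseline.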

The target in assay [18] is human RAR-related Orphan Receptor gamma (RORg), RORC (gene 6097) (UniProt P51449). The experiment in a line: ATG_RORg_TRANS: Attagene TRANS-FACTORIAL HepG2 Assay for human RAR-related Orphan Receptor gamma (RORg) (AID 2283011; active = hit-call score of the fitted dose curve at least 0.9, where 1 is the maximum). The gist of the method: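 Readout: reporter transcript induction (RT-PCR, fluorescent primer extension, capillary electrophoresis) after 24 h compound exposure of transiently transfected HepG2 cells carrying a RORg-Gal4 chimera and GAL4-UAS reporters; DMSO served as baseline, with increasing signal fitted.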
Sequence of human RAR-related Orphan Receptor gamma (RORg), RORC (gene 6097) (P51449 whole entry, looked up, the tested form may be a part): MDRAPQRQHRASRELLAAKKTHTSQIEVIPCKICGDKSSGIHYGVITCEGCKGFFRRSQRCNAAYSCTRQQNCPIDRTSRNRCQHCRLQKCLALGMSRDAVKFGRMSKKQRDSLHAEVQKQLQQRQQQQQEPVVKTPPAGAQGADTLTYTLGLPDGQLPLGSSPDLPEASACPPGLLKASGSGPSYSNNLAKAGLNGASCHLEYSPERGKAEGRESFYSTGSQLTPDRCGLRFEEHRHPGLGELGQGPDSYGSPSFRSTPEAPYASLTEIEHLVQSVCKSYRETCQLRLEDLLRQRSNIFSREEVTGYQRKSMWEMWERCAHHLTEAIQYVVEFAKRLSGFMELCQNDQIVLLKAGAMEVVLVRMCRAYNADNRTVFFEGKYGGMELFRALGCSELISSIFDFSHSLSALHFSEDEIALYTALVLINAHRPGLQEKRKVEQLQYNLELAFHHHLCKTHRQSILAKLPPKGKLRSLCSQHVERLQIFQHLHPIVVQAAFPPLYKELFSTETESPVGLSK

Assay [19] can be described thus: ATG_Oct_MLP_CIS: Attagene CIS-FACTORIAL HepG2 Assay for human Octamer-Binding Transcription Factor (Oct) (AID 2282993). The following applies: HepG2 Attagene cis-factorial Oct reporter, mRNA; actives raise or lower the signal. Summed up:
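Transient MRTU transfection of HepG2 → 24 h compound treatment → RNA isolation, reverse transcription, PCR → 6-FAM primer extension, HpaI digest → capillary electrophoresis. Activity fitted both directions against DMSO.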

The nature of assay [20]: BSK_3C_uPAR: BioMAP Diversity Plus: 3C Assay for Urokinase-type plasminogen activator receptor (uPAR) Biomarker Activity (AID 2282998). Particulars: BioMAP 3C HUVEC, uPAR biomarker ELISA; actives raise or lower the signal. The gist of the method: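 ELISA readout of uPAR on human vascular endothelium (umbilical vein primary cells), taken 24 h after chemical dosing. Increases and decreases are both fitted relative to DMSO vehicle.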

Results filed as inconclusive are left out. The source made the active and inactive calls. Rule for the calls, unless noted: active = hit-call score of the fitted dose curve at least 0.9, where 1 is the maximum; inactive = score below 0.9.

Usually AC50 stands for the concentration at which the activity in the assay is half-maximal.

Sequence of Nuclear receptor subfamily 1 group I member 2 (Homo sapiens) (O75469 whole entry, looked up, the tested form may be a part): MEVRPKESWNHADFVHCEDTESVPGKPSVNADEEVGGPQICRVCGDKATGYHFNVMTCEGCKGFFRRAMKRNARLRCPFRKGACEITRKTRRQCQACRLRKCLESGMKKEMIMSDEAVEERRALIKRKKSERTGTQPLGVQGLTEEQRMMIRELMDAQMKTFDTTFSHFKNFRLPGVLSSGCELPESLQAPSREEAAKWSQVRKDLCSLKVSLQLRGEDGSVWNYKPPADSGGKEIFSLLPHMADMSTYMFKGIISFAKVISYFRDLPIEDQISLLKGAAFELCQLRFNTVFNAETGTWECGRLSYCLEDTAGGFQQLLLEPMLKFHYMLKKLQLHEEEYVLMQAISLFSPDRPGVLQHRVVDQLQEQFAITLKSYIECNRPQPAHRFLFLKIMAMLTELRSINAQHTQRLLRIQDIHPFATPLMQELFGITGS
Sequence of Myc proto-oncogene protein (Homo sapiens) (P01106 whole entry, looked up): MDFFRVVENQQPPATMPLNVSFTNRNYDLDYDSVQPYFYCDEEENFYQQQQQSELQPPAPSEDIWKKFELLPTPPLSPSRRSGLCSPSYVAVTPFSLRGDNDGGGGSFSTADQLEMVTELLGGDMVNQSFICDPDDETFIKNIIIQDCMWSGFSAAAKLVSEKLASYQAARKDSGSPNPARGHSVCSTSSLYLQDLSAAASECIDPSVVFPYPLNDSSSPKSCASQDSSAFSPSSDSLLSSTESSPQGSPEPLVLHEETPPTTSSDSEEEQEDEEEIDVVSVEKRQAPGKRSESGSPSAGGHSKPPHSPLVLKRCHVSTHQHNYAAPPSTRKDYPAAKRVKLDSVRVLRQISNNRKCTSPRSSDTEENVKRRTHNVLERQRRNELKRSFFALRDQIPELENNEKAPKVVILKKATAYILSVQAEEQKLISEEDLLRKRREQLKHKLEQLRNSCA
Sequence of Cellular tumor antigen p53 (Homo sapiens) (P04637 whole entry, looked up, the tested form may be a part): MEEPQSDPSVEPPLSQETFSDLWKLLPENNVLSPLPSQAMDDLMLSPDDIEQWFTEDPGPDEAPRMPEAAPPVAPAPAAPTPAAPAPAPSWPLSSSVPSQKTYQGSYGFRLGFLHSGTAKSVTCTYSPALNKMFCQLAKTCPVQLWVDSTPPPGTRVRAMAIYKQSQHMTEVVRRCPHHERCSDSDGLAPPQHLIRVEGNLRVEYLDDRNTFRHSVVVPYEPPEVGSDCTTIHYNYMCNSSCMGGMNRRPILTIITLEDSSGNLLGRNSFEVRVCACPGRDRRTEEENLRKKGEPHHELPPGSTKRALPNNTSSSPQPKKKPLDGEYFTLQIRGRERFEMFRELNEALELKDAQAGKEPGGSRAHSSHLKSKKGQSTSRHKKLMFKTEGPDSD
Sequence of human RAR-related Orphan Receptor beta (RORb), RORB (gene 6096) (Q92753 whole entry, looked up, the tested form may be a part): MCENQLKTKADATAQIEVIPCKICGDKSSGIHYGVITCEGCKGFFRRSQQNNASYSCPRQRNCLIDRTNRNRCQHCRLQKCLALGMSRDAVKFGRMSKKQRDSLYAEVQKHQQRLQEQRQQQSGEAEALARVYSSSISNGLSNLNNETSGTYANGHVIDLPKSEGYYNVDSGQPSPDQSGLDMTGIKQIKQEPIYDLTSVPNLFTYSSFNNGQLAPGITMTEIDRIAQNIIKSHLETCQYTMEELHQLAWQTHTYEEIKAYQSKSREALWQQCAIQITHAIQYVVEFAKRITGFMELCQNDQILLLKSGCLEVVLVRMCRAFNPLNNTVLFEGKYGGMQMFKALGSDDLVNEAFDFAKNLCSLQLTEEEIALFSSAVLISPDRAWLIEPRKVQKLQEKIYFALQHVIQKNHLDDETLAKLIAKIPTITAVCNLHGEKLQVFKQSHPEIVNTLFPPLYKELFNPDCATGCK
Sequence of human Peroxisome Proliferator-activated Receptor alpha (PPARa), PPARA (gene 5465) (Q07869 whole entry, looked up): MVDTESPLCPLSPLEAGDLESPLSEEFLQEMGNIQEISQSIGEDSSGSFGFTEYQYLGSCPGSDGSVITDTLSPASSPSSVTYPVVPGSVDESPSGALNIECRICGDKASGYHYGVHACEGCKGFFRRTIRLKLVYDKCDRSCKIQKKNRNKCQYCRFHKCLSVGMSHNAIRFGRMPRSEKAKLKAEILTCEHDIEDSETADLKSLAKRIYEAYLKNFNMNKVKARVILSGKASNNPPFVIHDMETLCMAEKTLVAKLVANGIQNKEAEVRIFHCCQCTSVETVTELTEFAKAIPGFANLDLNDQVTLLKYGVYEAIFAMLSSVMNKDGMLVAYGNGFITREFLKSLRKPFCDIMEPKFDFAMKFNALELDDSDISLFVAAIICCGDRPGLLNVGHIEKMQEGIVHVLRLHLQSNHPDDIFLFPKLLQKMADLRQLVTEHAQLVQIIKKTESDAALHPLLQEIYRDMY
Sequence of Peroxisome proliferator-activated receptor gamma (Homo sapiens) (P37231 whole entry, looked up, the tested form may be a part): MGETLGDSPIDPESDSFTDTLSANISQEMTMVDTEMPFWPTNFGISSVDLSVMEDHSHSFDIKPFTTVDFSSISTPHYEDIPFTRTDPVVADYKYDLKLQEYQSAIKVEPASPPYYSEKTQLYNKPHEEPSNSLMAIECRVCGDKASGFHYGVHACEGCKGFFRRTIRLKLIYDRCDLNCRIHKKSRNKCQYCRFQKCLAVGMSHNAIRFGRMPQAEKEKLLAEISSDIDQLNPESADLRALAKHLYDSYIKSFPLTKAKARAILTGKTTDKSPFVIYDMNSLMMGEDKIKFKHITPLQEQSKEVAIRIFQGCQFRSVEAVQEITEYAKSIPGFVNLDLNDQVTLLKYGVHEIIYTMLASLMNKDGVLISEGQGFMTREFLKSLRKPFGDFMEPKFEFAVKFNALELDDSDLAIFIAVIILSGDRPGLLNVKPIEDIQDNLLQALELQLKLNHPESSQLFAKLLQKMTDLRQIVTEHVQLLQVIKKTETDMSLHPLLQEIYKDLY
Sequence of human Peroxisome Proliferator-activated Receptor delta (PPARd), PPARD (gene 5467) (Q03181 whole entry, looked up, the tested form may be a part): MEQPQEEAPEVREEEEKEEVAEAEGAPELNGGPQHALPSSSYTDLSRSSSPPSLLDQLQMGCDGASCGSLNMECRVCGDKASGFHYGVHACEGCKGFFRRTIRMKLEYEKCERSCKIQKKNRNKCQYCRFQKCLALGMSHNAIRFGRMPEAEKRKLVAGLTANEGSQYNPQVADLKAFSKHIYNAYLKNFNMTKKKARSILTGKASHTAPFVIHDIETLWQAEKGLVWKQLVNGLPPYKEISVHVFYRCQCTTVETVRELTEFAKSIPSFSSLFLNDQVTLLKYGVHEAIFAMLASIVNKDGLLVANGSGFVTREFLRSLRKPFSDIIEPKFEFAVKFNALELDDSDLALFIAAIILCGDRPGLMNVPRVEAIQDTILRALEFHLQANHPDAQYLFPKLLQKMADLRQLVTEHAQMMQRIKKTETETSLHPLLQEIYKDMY

In the case of `O=S(=O)(O)c1ccc(N=Nc2c(O)ccc3cc(S(=O)(=O)O)ccc23)cc1`, the result in [1], in [2], in assay [3], in assay [4], in assay [5] and in assay [6] was inactive. For the same molecule, the molecule was classed as inactive in [7], in assay [8], in assay [9], in assay [10], in assay [11] and in assay [12]. Also, the molecule was called inactive in assay [13] and in assay [14].
With `OCCC(F)(F)C(F)(F)C(F)(F)C(F)(F)F`, the result in assay [1], in assay [2], in [3], in [15], in assay [4] and in [5] was inactive. In addition, the outcome in assay [6], in [7], in assay [8], in [9], in assay [16] and in [10] was inactive. Further, the result in [11], in [17], in assay [12], in assay [13], in [18] and in assay [14] was inactive.
As for `CCCCCOC(C)=O`, the result in assay [1], in [2], in assay [3], in [19], in assay [4] and in [5] was inactive. The outcome in [6], in [8], in assay [9], in [13] and in assay [18] was inactive. In [11], the half-maximal activity concentration (AC50) was 20.8 µM (active).
Take `CCCCN1C(=O)[C@@H]([C@H](O)C2CCCCC2)NC(=O)C12CCN(Cc1ccc(Oc3ccc(C(=O)O)cc3)cc1)CC2`: the result in assay [1], in assay [3], in [4], in assay [5], in assay [6] and in [7] was inactive. The result in assay [8], in assay [9], in assay [17] and in assay [12] was inactive. Besides, the AC50 is 53.4 µM (active) in assay [2], 93.5 µM (active) in assay [15], 26.7 µM (active) in assay [20] and 28.2 µM (active) in assay [11].
Regarding `NC(N)=O`, the molecule was classed as inactive in assay [1], in [2], in [3], in [19], in [4] and in [5]. Further, the outcome in [6], in assay [8], in assay [9], in assay [11] and in assay [14] was inactive.
`Cn1c(=O)c2[nH]cnc2n(C)c1=O`: the result in assay [1], in assay [2], in [3], in assay [15], in assay [4] and in assay [5] was inactive. For the same molecule, the result in assay [6], in [7], in assay [9], in assay [11], in assay [17] and in assay [12] was inactive. Further, the molecule was classed as inactive in [18] and in assay [14].
Take `Cn1cc[nH]c1=S`: the molecule was classed as inactive in assay [1], in assay [2], in [3], in assay [15], in [4] and in assay [20]. The result in assay [5], in assay [6], in assay [7], in assay [8], in assay [9] and in [16] was inactive. Further, the result in assay [11] was inactive.
As to `COS(C)(=O)=O`, the molecule was classed as inactive in assay [1], in assay [2], in assay [3], in assay [4], in [20] and in assay [5]. Also, the result in assay [6], in [9], in [11], in assay [17], in assay [13] and in assay [18] was inactive. Also, the molecule was classed as inactive in assay [14].
`CCCc1ccccc1`: the molecule was called inactive in assay [1], in [3], in [19], in assay [15], in [4] and in [20]. Besides, the result in [5], in assay [6], in assay [8], in [9], in assay [11] and in [17] was inactive. Besides, in [14], the outcome was inactive.
